Experimental data: PubChem BioAssay AID605 (National Center for Advancing Translational Sciences (NCATS), 2007)
Among all 71,000 compounds or so, about 35 (0.05%) were called active. The call rests on the fitted dose curve; in most records, active means well fitted curve in the direction sought with a large enough effect; inconclusive means small, poorly fitted or top-dose-only effect, or effect the other way; inactive means flat fitted curve, though single readings scatter. Only a sample is shown.

The compounds below were run against tRNA threonylcarbamoyladenosine biosynthesis protein TsaE (Escherichia coli (strain K12)) (UniProt P0AF67) (assay: qHTS Assay for Inhibitors of YjeE). Conditions: purified YjeE enzyme, qHTS inhibition assay.
Description: NIH Molecular Libraries Screening Centers Network [MLSCN]
NIH Chemical Genomics Center [NCGC]
Assay Provider: Eric Brown, McMaster University
YjeE is an essential E.coli protein of unknown function that binds adenosine diphosphate (ADP). A complex of YjeE and BODIPY Texas Red-labeled ADP probe (Invitrogen, catalog number A22359) is incubated with library members. Inhibitors of YjeE-ADP binding are detected by a decrease in the fluorescence polarization (FP) of the fluorophore. Purified YjeE was supplied by Chand Mangat and Eric Brown, McMaster University.
NCGC Assay Protocol Summary:
2 uM probe/10 uM YjeE in columns 1, 2, 5-48. Titration of ADP control (from 40 mM, then 1:2) pin-transferred to top half of column 2. Column 1 and bottom half of column 2 are neutral.
Two and a half uL of reagents were dispensed to 1536-well Greiner black plates. Compounds and controls (20 nL) were transferred via Kalypsys PinTool. The plates were incubated for 15 min at room temperature, and then read on ViewLux (Perkin-Elmer) High-throughput CCD imager using BODIPY polarization filter set and 30 seconds exposure time. During dispense, reagent bottle was kept submerged into 4 deg C water bath and all liquid lines were covered with aluminum foil to minimize probe and protein degradation.
Keywords: NIH Roadmap, MLSCN, MLI, MLSMR, qHTS, NCGC, YjeE

outcome, inactive:
Oc1ccc(O)c2c(O)cccc12
Cc1ccc(S(=O)(=O)NC(=O)N2CCCC(C)(C)C2)cc1
C=CCOC(=O)COCCC(C)C
CCC1=C/C(=C\c2ccc3c(c2)OCO3)C(=O)S1
COC(=O)N1CCC[C@@]2(CCN(C(=O)NC(C)C)C2)C1
O=S(=O)(NCc1ccccc1Cl)c1cnc[nH]1
CCCCn1c(SCC(=O)N2CCC(C(=O)OCC)CC2)nc2cc(S(N)(=O)=O)ccc21
CCCC(Cl)CCCC(Cl)CCC(Cl)CCC(Cl)CCC(Cl)CCCC(Cl)CCC (stereo not given)
Nc1ccccc1N
N[C@@H](C(=O)O)c1ccc(P(=O)(O)O)cc1
CC(=O)OC(C(=O)NCCc1ccccc1)c1cccnc1 (stereo not given)
COCc1[nH]nc2c1C(C1C=CCCC1)C(C#N)=C(N)O2 (stereo not given)
O=C(c1csnn1)N1CCC[C@@]2(CCN(Cc3nccs3)C2)C1
COc1cc(Cl)c(C)cc1NC(=O)CSc1nnc(-c2ccco2)n1CC(C)C
O=C(Nc1cccc(F)c1)N1CC2(CCN(C(=O)c3csnn3)CC2)C1
Cc1cccc(CNc2cc(-c3ccccc3Cl)ncn2)c1
COC(=O)[C@@H]1[C@H]2C[C@H]3c4[nH]c5cc(OC)ccc5c4CCN3C[C@@H]2C[C@@H](OC(=O)c2cc(OC)c(OC)c(OC)c2)[C@@H]1OC
CCOc1ccccc1NC(=O)C1CCN(S(=O)(=O)c2c(C)nn(C)c2C)CC1
C=CCN1C(=O)C(O)(CC(=O)c2ccc(Cl)cc2)c2ccccc21 (stereo not given)
CS(=O)(=O)N1CCCC(C(=O)N2CCOCC2)C1 (stereo not given)
Clc1ccccc1-c1cc(NCCN2CCOCC2)ncn1
CCc1cc2c(=O)c(-c3ccon3)c(N)oc2cc1OC
CCn1c(SCC(=O)Nc2cc(C)ccc2C)nnc1-c1cnccn1
CC1=C(C(=O)OCc2ccccc2)C(c2ccc(C(F)(F)F)cc2)NC(=O)N1CCCCCC(=O)O (stereo not given)
COC(=O)[C@@]1(C)C=C[C@@H](Cc2ccccc2)N1C(C)=O
O=C(Cn1cc(C(=O)c2cccs2)c2ccccc21)NCc1cccs1
O=C(c1cnccn1)N1CCC[C@@]2(CCN(Cc3ccncc3)C2)C1
COC(=O)CCCCCN1C(=O)NC(c2ccc(-c3ccccc3)cc2)C(C(=O)OCc2ccccc2)=C1C (stereo not given)
Cc1ccc(Br)cc1
O=C1CC(N2CCN(C(c3ccccc3)c3ccccc3)CC2)C(=O)N1 (stereo not given)
CCOc1ccc(C(=O)N(Cc2ccc(N(C)C)cc2)C2CCS(=O)(=O)C2)cc1 (stereo not given)
C/C(=C\C(=O)c1ccccc1)Nc1cccc(O)c1
Cc1cc2nc3c(=O)[nH]c(=O)nc-3n(C[C@H](O)[C@H](O)[C@H](O)CO)c2cc1C
O=C(O)c1ccc(C(=O)c2ccccc2C(=O)O)cc1C(=O)O
Cc1ccc(-c2c3c(=O)n(C)c(=O)n(C)c3cn2-n2cnnc2)cc1
C=CC(=O)OCCOCCOCCOCCOC(=O)C=C
CCOc1ccc2c(c1)cc(CN(C(=O)CC)C1CCCCC1)c1nnnn12
Cc1nc2cnc(N3CCNCC3)nc2n(Cc2ccc(F)cc2)c1=O
COc1ccc2c(=O)cc(-c3ccccc3)oc2c1O
C=CCn1c(SCc2csc(C)n2)nc2scc(-c3ccc(C)o3)c2c1=O
C=CC(=C)CCC=C(C)C
Cc1ccc(NC(=O)N2CCC(C(=O)NCc3ccc(F)cc3)CC2)cc1
O=C(NCc1ccccc1)[C@H]1C[C@@H]1[C@H](NP(=O)(c1ccccc1)c1ccccc1)c1ccccc1
O=C1C(c2[nH]c3ccccc3c2O)=Nc2ccccc21
COc1c(C)c2c(c(O)c1C/C=C(\C)CCC(=O)O)C(=O)OC2
Fc1ccc2nc(-c3ccccc3)nc(SCc3nnc(-c4ccccc4)o3)c2c1
Cc1cc(Cl)ccc1OCC(=O)Oc1c(Cl)c(Cl)c(Cl)c(Cl)c1Cl
CCN(CC)CCCCn1c(-c2ccccc2)nc2c(N3CCOCC3)nc(C)nc21
CCNC(=O)CCc1nc(-c2ccc(C(C)(C)C)cc2)no1
c1cncc(CNc2ccnc(-c3ccc4c(c3)OCO4)n2)c1
Cc1cc(C)c2c(c1)c(C)cc1nnc(SCC(=O)NCc3ccco3)n12
Cc1ccc(-c2noc(-c3ccccc3C(=O)NCC3CCCO3)n2)cc1 (stereo not given)
c1ccc2c(c1)-c1ccccc1C2N1CC2CCC(CC2)C1
CCC(=O)Nc1ccc(C(=O)Nc2ccc3c(c2)C(=O)N(CC2CCCO2)C3=O)cc1 (stereo not given)
CSCC[C@H](NC(=O)NCc1cccs1)C(=O)O
Cc1cccn2c(=O)c3cc(C(=O)N4COCC4(C)C)n(C)c3nc12
CCC[C@@H]1C[C@@]1(CCC)[C@@H](NC(=O)c1ccccc1)c1ccc(C(=O)OC)cc1
Cc1nc(CNS(=O)(=O)c2ccc(Oc3ccccc3)cc2)cs1
O=C(c1csnn1)N1CCC2(CCN(Cc3nccs3)CC2)CC1
CC1(C)CCCC2=C1CC1C(=O)N(c3ccccc3)C(=O)C1C2 (stereo not given)
COc1ccc(-c2cc(C(=O)NC(C(=O)O)C(C)C)c(C)o2)cc1OC (stereo not given)
Cc1ccc(-c2nnn(CC(=O)N(CCO)C(C(=O)NC(C)(C)C)c3ccncc3)n2)cc1 (stereo not given)
Cc1ccc(NC(=O)CCNS(=O)(=O)c2ccc3c(c2)oc(=O)n3C)cc1C
CCC/C=C(\CCC)C(NC(=O)Cc1ccccc1)c1ccc(C(=O)OC)cc1 (stereo not given)
O=C1CC(c2cccc(Br)c2)C2=C(CCCC2=O)N1 (stereo not given)
COc1ccc(-c2nc3cnc(Oc4ccccc4)nc3n(Cc3cccs3)c2=O)cc1
Oc1c(CN2CCOCC2)ccc(CN2CCOCC2)c1O
CC(=O)CSc1nnc(CSc2ncccn2)n1C1CCCCC1
CCN1CCN(C(=O)CN(C)S(=O)(=O)c2ccc(OC)cc2)CC1
CCOc1ccc(S(=O)(=O)n2ccnc2)c2ccccc12
CCc1ccc(Nc2ncc3c(n2)CC(c2ccco2)CC3=O)cc1 (stereo not given)
COc1ccc(CN(C(=O)c2cccs2)c2nccs2)cc1OC
Cc1ccc(C(=O)CS(C)(=O)=O)cc1
CC(C)C(=O)N1CCN(CCN=CC2=C(O)CC(c3ccco3)CC2=O)CC1 (stereo not given)
COc1cccc(N2CCN(C(=O)C3CCCN(S(=O)(=O)c4cnc[nH]4)C3)CC2)c1 (stereo not given)
O=C(Nc1c(C(=O)N2CCCCC2)cnn1-c1ccccc1)c1ccco1
COc1ncc2nc(-c3ccc(Cl)cc3)c(=O)n(-c3ccccc3)c2n1
COc1cc2[nH]c(=S)n(Cc3ccc(C)o3)c(=O)c2cc1OC
CCC(C)(C)N=C(NC#N)Nc1cccnc1
C[C@@H](Nc1nc(-c2ccccc2)nc2c1oc1ccccc12)C(=O)O
Cc1ccc(N(CC(O)CN2CCCC2)S(=O)(=O)c2ccccc2)cc1 (stereo not given)
COc1ccc(N2C(=O)CC(N3CCC(C(N)=O)CC3)C2=O)cc1 (stereo not given)
CCCCCCn1c(CN2CCCC(C)C2)nc2c1c(=O)n(C)c(=O)n2C (stereo not given)
O=NO
Cc1ccc(S(=O)(=O)NC(=O)NN2C[C@H]3CCC[C@@H]3C2)cc1
CCCn1c(=O)c(-c2ccccc2)c(O)c2ccccc21
CC(C)CC1(C(=O)NCc2ccccn2)C=CCN1C(=O)c1ccccc1 (stereo not given)
COCCOC(=O)C1=C(C)Nc2nc(C)nn2C1c1ccccc1 (stereo not given)
CCCC(=O)Nc1nnc(CC(=O)OCC)s1
O=C(O)[C@@H](S)[C@H](S)C(=O)O
